Consider 40 molecules from PubChem BioAssay (NCATS).

Calls of active or inactive are those of the source.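 How the source made its calls: active means compounds whose dose series gives a full or clear partial fitted curve of increased nuclear translocation; inconclusive means weak partial curve or effect only at the top dose; inactive means no dose-dependent translocation response.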
Potency means the concentration at half of the fitted maximal effect.

Sequence of Glucocorticoid receptor (Homo sapiens) (P04150 whole entry, looked up): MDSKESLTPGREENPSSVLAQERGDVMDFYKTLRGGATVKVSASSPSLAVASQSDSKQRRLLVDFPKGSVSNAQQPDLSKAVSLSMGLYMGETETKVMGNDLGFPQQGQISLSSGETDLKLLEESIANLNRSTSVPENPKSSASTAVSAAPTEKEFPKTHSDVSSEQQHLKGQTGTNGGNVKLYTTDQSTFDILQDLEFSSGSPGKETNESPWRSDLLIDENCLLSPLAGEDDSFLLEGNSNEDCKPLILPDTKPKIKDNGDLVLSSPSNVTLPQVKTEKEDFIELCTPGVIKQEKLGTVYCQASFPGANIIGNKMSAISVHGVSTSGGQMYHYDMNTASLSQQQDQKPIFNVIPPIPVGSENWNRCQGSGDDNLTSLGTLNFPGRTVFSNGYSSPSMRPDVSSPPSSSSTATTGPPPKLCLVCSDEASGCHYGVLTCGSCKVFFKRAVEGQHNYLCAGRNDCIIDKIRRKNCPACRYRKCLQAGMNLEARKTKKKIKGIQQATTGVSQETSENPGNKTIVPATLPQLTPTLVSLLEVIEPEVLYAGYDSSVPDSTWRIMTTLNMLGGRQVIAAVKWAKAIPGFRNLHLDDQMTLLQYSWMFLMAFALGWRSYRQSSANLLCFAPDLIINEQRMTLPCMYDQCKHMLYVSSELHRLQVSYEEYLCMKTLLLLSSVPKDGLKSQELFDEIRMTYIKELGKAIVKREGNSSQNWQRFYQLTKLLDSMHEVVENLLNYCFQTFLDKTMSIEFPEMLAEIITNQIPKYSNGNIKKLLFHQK

The assay deals with Glucocorticoid receptor (Homo sapiens) (UniProt P04150). Description: GR-GFP Redistribution (AID 450). As to conditions: U2OS GR-GFP nuclear translocation, laser cytometry, 2 h. The text has this:
NIH Molecular Libraries Screening Centers Network [MLSCN]
NIH Chemical Genomics Center [NCGC]
The glucocorticoid receptor (GR) Redistribution assay (BioImage) enables the visualization of GR cytoplasmic to nuclear translocation by the use of a GR-GFP fusion. GR is normally cytosolic, however ligands such as dexamethasone, cause nuclear translocation where the protein binds to response elements and interacts with various co-factors to modulate transcription. Because both functional agonists and antagonists can induce nuclear translocation, this assay can detect ligands regardless of their effects on gene expression. GR-GFP expressing U20S cells were used here. Dexamethasone was the positive control for translocation and data normalization. Detection of nuclear translocation was performed in 1536-well plates using the Acumen laser scanning plate cytometer (TTP LabTech). Validation of this assay and a detailed protocol have been described.
NCGC Assay Protocol Summary:
GR-GFP U2OS cells were maintained in DMEM with Glutamax and high glucose, 1% v/v penicillin-streptomycin, and 0.5 mg/mL Geneticin. For cell culture, 10% […] fetal bovine serum (FBS) was used (Invitrogen #26140-079). For cell plating 10% dextran, charcoal-stripped FBS (Hyclone SH30068.03) was used. U2OS cells were trypsin treated, suspended in medium, and passed through a 40 um basket filter. The cells were seeded at 600 cells/5 uL/well into clear-bottom black sided 1536-well plates and incubated for approximately 20 hrs, 37degC, 5%, CO2 in a tissue culture incubator. Twenty-three nL of compound was delivered by pin tool and the plates were incubated as above for 2 hrs. The compounds were tested as a 7-point titration ranging from 46 uM to 0.6 nM. The cells were fixed using the Kalypsys Washer/Dispenser station. The fixing protocol involved aspiration of the cell media, addition of 6 uL/well of PBS, aspiration of PBS, addition of 5uL/well of 100% methanol, aspiration of methanol, and addition of 3 uL/well PBS with 1.5 uM propidium iodide (PI). The plates were read by the Acumen Explorer using a 1 x 8 um scan of the whole well area. PI fluorescence triggered the collection of PI and GFP signals. A nuclei population was defined by a 10 to 100 um width and depth filter that eliminated small and large fluorescent particles. Two subpopulations of nuclei were then defined by peak intensity of GFP fluorescence to obtain translocated and untranslocated objects. The number of translocated objects was used for data normalization.
Keywords: NIH Roadmap, MLSCN, MLI, MLSMR, sOGT, qHTS, NCGC
As to `CCNc1ncc2nc(-c3ccc(Cl)cc3)c(=O)n(CCC#N)c2n1`, the Potency is > 9.22 µM (inactive).

Consider `COc1ccccc1CCn1c(=O)c(-c2cccc(F)c2)nc2cncnc21`, for which the Potency was > 9.22 µM (inactive). On to `COc1ccc(-n2c(=O)cnc3cnc(OC)nc32)cc1`, for which the Potency was > 9.22 µM (inactive).

As for `COc1cccc(Cn2c(=O)c(-c3cn(C)c4ccccc34)nc3cnc(N4CCNCC4)nc32)c1`, the Potency is > 9.22 µM (inactive).

For the molecule `CCNc1ncc2nc(C)c(=O)n(-c3ccc(OC)cc3)c2n1`, the Potency is > 9.22 µM (inactive). In the case of `COc1ccc(-n2c(=O)c(-c3cccs3)nc3cnc(N(C)C)nc32)cc1`, the Potency is > 9.22 µM (inactive). On to `CNc1ccnc(-c2c(C)noc2C)n1`, for which the Potency was > 46 µM (inactive).

In the case of `CN(C)c1ncc2ncc(=O)n(CCC#N)c2n1`, the Potency is > 9.22 µM (inactive). Next, `CN(C)c1ccc(-c2cc(-n3ccnc3)ncn2)cc1`: > 46 µM (inactive). As for `Cc1nc2cnc(N3CCN(C)CC3)nc2n(Cc2cccs2)c1=O`, the Potency was > 9.22 µM (inactive). For the molecule `CCNc1ncc2nc(CCc3ccccc3)c(=O)n(-c3ccccc3)c2n1`, the Potency was > 9.22 µM (inactive). `CNc1nc(-c2ccccc2CN(C)C)nc2ccccc12`: the Potency is > 46 µM (inactive). To `CC(=O)NCCNc1ncncc1-c1ccccc1C` belongs > 46 µM (inactive); to `Cc1nc2cnc(N3CCNCC3)nc2n(Cc2ccc(F)cc2)c1=O`, > 9.22 µM (inactive); to `CN(C)c1ncc2nc(-c3cc(F)cc(F)c3)c(=O)n(CCC#N)c2n1`, > 9.22 µM (inactive).

With `Cc1nc2cnc(N3CCOCC3)nc2n(C2CC2)c1=O`, the Potency is > 9.22 µM (inactive). `COCCn1c(=O)c(-c2ccccc2)nc2cnc(Oc3ccc(OC)cc3)nc21`: the Potency is > 9.22 µM (inactive). As to `CN(C)c1ncc2ncc(=O)n(C3CC3)c2n1`, the Potency is > 9.22 µM (inactive). In the case of `COCCn1c(=O)c(-c2cn(C)c3ccccc23)nc2cnc(N3CCNCC3)nc21`, the Potency is > 9.22 µM (inactive). As for `CN(C)c1ncc2nc(-c3cc(F)cc(F)c3)c(=O)n(C3CC3)c2n1`, the Potency was > 9.22 µM (inactive). For the molecule `CN1CCN(c2ncc3nc(-c4ccc(Cl)cc4)c(=O)n(-c4ccccc4)c3n2)CC1`, the Potency is > 9.22 µM (inactive). Next, `COc1cccc(Cn2c(=O)c(-c3ccc(F)cc3)nc3cnc(OC)nc32)c1`: > 9.22 µM (inactive).

Consider `Cc1cccc(CNc2ccnc(-c3cccnc3)n2)c1`, for which the Potency is > 46 µM (inactive). Next, `COCCn1c(=O)cnc2cnc(Oc3ccccc3)nc21`: > 9.22 µM (inactive). As to `CN1CCN(c2ncnc3ccc(-c4ccccc4C#N)cc23)CC1`, the Potency was > 46 µM (inactive).

Take `c1nc(N2CCNCC2)c2cc(-c3ccoc3)ccc2n1`: the Potency was > 46 µM (inactive). For `Cc1nc2cnc(N(C)C)nc2n(C[C@H]2CCCO2)c1=O`, the Potency is > 9.22 µM (inactive). In the case of `CN(C)c1ncnc2ccc(-c3ccoc3)cc12`, the Potency was > 46 µM (inactive).

In the case of `Cn1c(=O)c(-c2ccccc2)nc2cncnc21`, the Potency is > 9.22 µM (inactive). Next, `c1ccc2c(-n3ccnc3)nc(-c3ccoc3)nc2c1`: > 46 µM (inactive); `CNc1ncnc2ccc(-c3ccccc3CN(C)C)cc12`: > 46 µM (inactive); `CCNc1ncc2ncc(=O)n(C3CC3)c2n1`: > 9.22 µM (inactive). To `COCCn1c(=O)c(CCc2ccccc2)nc2cnc(Nc3cccc(OC)c3)nc21` belongs > 9.22 µM (inactive); to `O=c1cnc2cncnc2n1Cc1ccc(F)cc1`, > 9.22 µM (inactive); to `c1cncc(CNc2ncnc3ccc(-c4ccoc4)cc23)c1`, > 46 µM (inactive). As for `O=c1c(-c2cc(F)cc(F)c2)nc2cncnc2n1-c1ccccc1`, the Potency was > 9.22 µM (inactive).

Take `N#Cc1cccc(-c2nc3cnc(N4CCOCC4)nc3n(C3CC3)c2=O)c1`: the Potency was > 9.22 µM (inactive). For the molecule `O=c1c(-c2cccs2)nc2cnc(N3CCOCC3)nc2n1Cc1cccs1`, the Potency was > 9.22 µM (inactive). To `O=c1c(-c2cccs2)nc2cnc(N3CCNCC3)nc2n1CCc1ccccc1` belongs > 9.22 µM (inactive); to `COc1ccc(CNc2ncncc2-c2cccnc2)c(OC)c1`, > 46 µM (inactive).
